Most compounds without a hit are left out; they make up all but 1.3% or so of the library.
MCL1 BIM primary: inhibitors of human MCL1 binding to BIM-BH3 peptide; Q07820; GST-MCL1 / FITC-Bim-BH3 fluorescence polarization; inhibition, % at 10.9 µM; 0.68% of 320,000 active; AID 2057;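 active means inhibition above the mean inhibition of all tested compounds plus 3 SD, set per campaign, cut at about 40% in these data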;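 further: 0% = DMSO wells and 100% = unlabeled Bim-BH3 peptide control; higher means more loss of mP so more displacement of Bim peptide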
EBV gp42 inh: blocks Epstein-Barr virus glycoprotein 42 binding; Q1HVG2; Fluorescence polarization binding assay, mP read-out; inhibition, % (tested at 21.74 µM); 0.42% of 220,000 active; in the data active means inhibition above about 50%
BCLXL inh: Bcl-xL (human) inhibition | inhibition, % at 10.9 µM | 0.7% of 320,000 active | Q07817 | GST-Bcl-xL / FITC-Bim BH3 peptide fluorescence polarization;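 active means inhibition above the mean of all tested compounds plus 3 SD, cutoff set per campaign, cut at about 30% in these data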;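 further: 0% = DMSO wells and 100% = unlabeled Bim-BH3 peptide competitor; inhibitors lower millipolarization by displacing the labeled peptide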
Target sequence (Q07817 whole entry, looked up): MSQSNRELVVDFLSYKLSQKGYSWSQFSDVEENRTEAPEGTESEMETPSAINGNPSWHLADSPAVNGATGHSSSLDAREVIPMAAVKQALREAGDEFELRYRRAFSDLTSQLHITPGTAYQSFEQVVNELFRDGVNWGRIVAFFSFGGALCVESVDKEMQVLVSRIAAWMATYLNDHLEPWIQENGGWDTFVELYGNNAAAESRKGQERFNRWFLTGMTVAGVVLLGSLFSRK
MEX-5 binding: C. elegans MEX-5 TCR-2 RNA binding activity. Q9XUB2. MEX-5/FITC-TCR2 RNA binding, fluorescence polarization; hits give low values. activity score (negative = inhibition of binding), % at 10 µM. 0.38% of 300,000 active. AID 1832;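 active means inhibition past about -25% in most replicates, and total fluorescence under double the plate's negative control median, limit read from the data; inconclusive means replicates evenly split on the limit, or fluorescence at least double controls; inactive means too little inhibition in most replicates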;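 further: 0% = DMSO and -100% = 5 µM competing unlabeled TCR2 RNA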
GLD-1 TGE inh: GLD-1-TGE RNA interaction inhibition (C. elegans) | Q17339 | purified GLD-1 + fluorescein TGE RNA, fluorescence polarization | inhibition, % at 5.96 µM | 0.44% of 320,000 active;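 active means percent inhibition above a per-plate cutoff, the plate mean of test compounds plus 3 SD, cut at about 30% in these data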;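 further: 0% = DMSO wells with GLD-1 and probe and 100% = wells lacking GLD-1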
Bcl-xL conf: Bcl-xL (human) inhibition, MCL1 counter-screen confirmation | shares compounds with MCL1 BIM primary | GST-Bcl-xL / FITC-Bim BH3 peptide FP binding | inhibition, % at 10.9 µM | 54% of 1,700 active | AID 2166;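 active means inhibition above a cutoff equal to the mean inhibition of all tested compounds plus 3 SD, cut at about 30% in these data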;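 further: 0% = DMSO wells and 100% = unlabeled Bim BH3 control peptide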
MCL1 BIM confirm: confirmation of human MCL1 and BIM-BH3 interaction inhibitors | shares compounds with MCL1 BIM primary | GST-MCL1 / FITC-Bim-BH3 fluorescence polarization | inhibition, % at 10.9 µM | 61% of 1,700 active | AID 2168;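 active means inhibition above the average of all tested compounds plus 3 SD, cut at about 40% in these data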;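 further: 0% = DMSO wells and 100% = unlabeled Bim-BH3 control peptide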
* hit, by the source's call; u = inconclusive; x = no result shown; + = active, no number.

SMILES	MCL1 BIM primary	EBV gp42 inh	BCLXL inh	MEX-5 binding	GLD-1 TGE inh	Bcl-xL conf	MCL1 BIM confirm
O=C(COc1ccccc1C(=O)N/N=C\c1ccc(O)c(O)c1)N/N=C/c1ccc(O)c(O)c1	56*	9	16	-2	3	44*	81*
N#Cc1cccc(NC(=O)CSc2ccc3c4c(cccc24)C(=O)c2ccccc2-3)c1	75*	107*	73*	1	61*	185*	183*
CC(C)C1Nc2ccc(C(=O)O)cc2C2C=CCC21 (stereo unspecified)	82*	-6	48*	-54*	28	36*	48*
CC(C)(C)OC(=O)NCCCCC1=CC2=CC(=O)C(C)(OC(=O)c3cnc4ccccc4n3)C(=O)C2=CO1 (stereo unspecified)	58*	x	59*	-28*	89*	39*	52*
CSCCC(=O)N1CCC(n2nccc2NC(=O)c2ccc3c(c2)OCO3)CC1	6	x	6	-1	6	x	x
COc1ccccc1OCc1nnc(SCC(=O)NCc2ccco2)n1Cc1ccco1	46*	40	9	-1	2	15	38
Cn1c(=O)[nH]c2cc(Cl)cnc21	73*	63*	65*	-32*	44*	59*	69*
O=C1CCCC2=C1C(c1ccc(O)c(O)c1)Nc1ccc3ncccc3c12 (stereo unspecified)	50*	9	36*	-7	7	41*	57*
O=C(CSc1nnnn1C1CC1)Nc1ccc(S(=O)(=O)N2CCOCC2)cc1	-4	x	-1	x	0	x	x
CCN1CCN(c2nc3ccccc3nc2C(C#N)S(=O)(=O)c2ccc(C)cc2)CC1 (stereo unspecified)	7	-21	10	-1	0	x	x
CC(C)(C)n1cc(S(=O)(=O)c2ccccc2)[nH]c1=O	8	-16	6	2	2	x	x
C[N+]1=C(/C=C/Nc2ccccc2Cl)C(C)(C)c2ccccc21	-30	-49	1	7	-8	x	x
N#Cc1c(SCC(=O)Nc2nncs2)sc2c(O)cc(=O)[nH]c12	70*	x	34*	-14	-5	25	53*
CC(C)(C)c1nc(NCCO)c2nnn(Cc3ccccc3)c2n1	0	x	1	0	11	x	x
O=C1C(Cl)=C(NC(=O)c2ccccc2)C(=O)C(Cl)=C1NC(=O)c1ccccc1	57*	x	36*	-86*	22	54*	57*
O=C1Nc2c(Br)cccc2C1=O	x	x	x	x	4	x	x
CCCCCCn1nc(C(=O)N(CCOC)c2c(N)n(CCCC)c(=O)[nH]c2=O)c2ccccc2c1=O	-32	x	-5	0	17	x	x
COCCn1cc(-c2csc(N)n2)c2ccccc21	60*	x	54*	-13	26	16	14
O=c1nc2s/c(=C\c3ccco3)c(=O)n2nc1Cc1ccc(F)cc1	53*	-4	13	0	-4	27	68*
COc1c(CC=C(C)C)cc(C2CC(=O)c3c(O)cc(O)cc3O2)c(CC=C(C)C)c1O (stereo unspecified)	2	x	4	-1	8	x	x
COc1ccc(Cl)cc1NC(=O)CN(C)CC(=O)Nc1cc(OC)c(OC)c(OC)c1	-2	x	4	1	-1	x	x
Cc1cc(O)c2c(c1)C(=O)c1cccc(O)c1C2=O	x	6	x	x	x	x	x
Cc1ccc(Cl)c2c1NC(=O)C2=O	x	x	x	x	1	x	x
C=CCc1cccc(C=Nc2c[nH]c(=O)[nH]c2=O)c1O	3	x	3	0	7	x	x
COc1cc(Cl)c(C)cc1NC(=O)CSc1sc2c(O)cc(=O)[nH]c2c1C#N	43*	x	12	1	0	11	14
N#CCCN(CCC#N)C(=O)C1c2ccccc2Oc2ccccc21	+	x	+	u	+	28	29
CNCCCOc1cccc(Oc2ccccc2)c1	46*	-20	3	0	3	5	2
CCOC(=O)N1CCN(Cc2ccccc2F)CC1	-3	-5	2	0	11	x	x

Compound activity as filed in PubChem.
